Screens deposited in PubChem BioAssay by several laboratories.
MEKK2 WT-MEK5 = modulators of MEK5 binding to wildtype MEKK2, primary screen, biochemical, multiplex bead flow cytometry, Alexa488-MEK5; binding response (% of control), % at 10 µM; Alexa488-MEK5 binding to MEKK2 WT; actives lie on both sides; 290,000 compounds, 1.1% hits; AID 1531, 2009; in the data active means binding response below about 67% or above about 130%; inconclusive means no clear call, values can overlap the other calls; inactive means in between
MEKK3 PB1 HTS = modulators of MEKK3-MEK5 PB1 binding, primary screen, biochemical, wildtype MEKK3, multiplex bead flow cytometry, Alexa488-MEK5 | Mitogen-activated protein kinase kinase kinase 3 (Homo sapiens), Q99759 | bead-based flow cytometry, Alexa488-MEK5 binding to MEKK3; actives lie on both sides; 0 = blocked by unlabeled MEK5, 100 = vehicle | binding response (% of control), % at 10 µM | 290,000 compounds, 1.4% hits;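 active means binding response more than 3 SD above or below the average of its plate-row segment, actives on both sides; inconclusive means wells at one plate position flagged as instrument error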;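 further: Alexa488 bead fluorescence after subtracting the streptavidin-only scavenger bead signal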
dFosB act-1 = activators of delta FosB homodimer, primary screen, biochemical, fluorescence polarization, TAMRA-CDK5 oligo, single point; purified delta FosB; percent of positive-control signal above neutral wells; activation, % at 25 µM; 340,000 compounds, 0.99% hits; AID 493131, 2011;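 active means mean activation above about 17%, with every replicate also reaching it, limit read from the data, passing the limit was not always enough; inconclusive means only one of the two conditions met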
Target sequence (P13346 whole entry, looked up): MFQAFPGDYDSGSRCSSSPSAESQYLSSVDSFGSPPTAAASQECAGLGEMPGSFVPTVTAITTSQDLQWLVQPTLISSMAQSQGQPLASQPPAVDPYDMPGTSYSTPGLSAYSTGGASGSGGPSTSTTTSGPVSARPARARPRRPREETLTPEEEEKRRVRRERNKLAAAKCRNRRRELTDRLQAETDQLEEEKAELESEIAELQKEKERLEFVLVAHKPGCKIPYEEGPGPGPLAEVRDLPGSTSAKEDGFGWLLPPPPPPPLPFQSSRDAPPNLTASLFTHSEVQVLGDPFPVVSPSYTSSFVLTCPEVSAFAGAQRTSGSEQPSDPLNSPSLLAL
FID counter = compounds displacing fluorescent DNA intercalator, primary screen, artefact control for HCV NS3 helicase inhibitor project, biochemical, FID fluorescence | DNA fluorescent intercalator displacement | 290,000 compounds, 0.17% hits | AID 1845, 2009 | inhibition, % at 7.9 µM; in the data active means inhibition above about 37%;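 further: higher means more ethidium bromide displaced from hairpin DNA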
MEKK2mut PB1 HTS = MEK5 binding signal on mutant MEKK2 PB1, primary screen, biochemical, multiplex bead flow cytometry, Alexa488-MEK5 | 290,000 compounds, 0.35% hits | percent response, % at 10 µM | AID 1530, 2009 | Alexa488-MEK5 binding to MEKK2 mutant; in the data active means percent response above about 24%, passing the limit was not always enough
MEKK2wt confirm = modulators of MEK5 binding to wildtype MEKK2, confirmation, biochemical, single concentration, multiplex bead flow cytometry. shares compounds with MEKK3 PB1 HTS. Alexa488-MEK5 binding to MEKK2 WT; actives lie on both sides. binding response (% of control), % at 10 µM. 5,900 compounds, 2.4% hits. AID 1892, 2009; in the data active means binding response below about 16% or above about 210%; inactive means in between
MEKK2mut-MEK5 = mutant MEKK2 PB1-MEK5 binding signal retest – biochemical, single concentration, multiplex bead flow cytometry, confirmation; shares compounds with MEKK3 PB1 HTS; 5,900 compounds, 2% hits; percent response, % at 10 µM; Alexa488-MEK5 binding to MEKK2 mutant; in the data active means percent response mostly above about 71%, no sharp cut-off; inactive means mostly below about 38%;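 further: higher means compound restores mutant binding toward wildtype level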
MEKK3 confirm = MEKK3 wild-type PB1 binding to MEK5, inhibitors, confirmation, biochemical, bead multiplex flow cytometry, single concentration, wildtype; Alexa488-MEK5 binding to MEKK3; hits give low values; binding response (% of control), % at 10 µM; 5,900 compounds, 1.8% hits; AID 1894, 2009; shares compounds with MEKK3 PB1 HTS;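 active means binding response below 72% of control, or above a set upper limit, though filed actives all read lower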
dFosB act-2 = activators of mouse delta FosB DNA binding, confirmation, biochemical, fluorescence polarization, TAMRA-CDK5 oligo, cherry-picked samples; shares compounds with dFosB act-1; purified delta FosB; normalised: neutral wells 0, positive control 100; activation, % at 24.9 µM; 2,400 tested, under 10 active; AID 588690, 2011;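 active means highest replicate activation at or above 34% and every replicate reaching that threshold; inconclusive means meets only one of the two criteria; inactive means meets neither criterion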;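 further: higher polarization means more probe DNA bound by delta FosB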
Large screens that a line does not name were inactive (follow-up assays come after a bar, where shown); [ ] = dose if it differs, or a comment. Sampled rows, rich in hits. Any-hit rate of the full collection: about 2.9%.

COc1cc2c(cc1NC(=O)Nc1ccccc1)oc1ccccc12	MEKK2 WT-MEK5 140, dFosB act-1 19 | MEKK2wt confirm inactive | MEKK2mut-MEK5 inactive | MEKK3 confirm inactive | dFosB act-2 inactive
NC(=O)COC(=O)c1oc2ccccc2c1CSc1ccc(Cl)cc1	MEKK3 PB1 HTS 157, dFosB act-1 18 | MEKK2wt confirm inactive | MEKK2mut-MEK5 inactive | MEKK3 confirm inactive | dFosB act-2 inactive
CN1CCN(C(=O)c2ccc(-n3cccn3)nc2)CC1	none
O=C(COC(=O)c1ncc(Cl)c(Cl)c1Cl)NC1CCCCCC1	none (no result: MEKK2 WT-MEK5, MEKK3 PB1 HTS, FID counter, MEKK2mut PB1 HTS)
O=C(CN(c1cccc([N+](=O)[O-])c1)S(=O)(=O)c1ccccc1)NCc1ccccc1	none
CN(C(=O)c1ccc(OC2CCN(CCc3ccccc3)CC2)cc1)C1CCCCC1	none
Cc1cc(NC(=O)CN2C(=O)NC(C)(c3ccc(Cl)cc3)C2=O)no1 (configuration not stated)	none
CCOc1ccc(-n2cc(C(=O)Nc3cccc(Cl)c3)c3cc(OC)c(OC)cc3c2=O)cc1	MEKK2 WT-MEK5 3.0[inhibitor], MEKK3 PB1 HTS 2.0[inhibitor], dFosB act-1 29 | MEKK2wt confirm inactive | MEKK2mut-MEK5 inactive | MEKK3 confirm inactive | dFosB act-2 inactive
NC(=O)c1nn(-c2ccccc2)nc1NC(=O)Cn1nnc(-c2ccccc2)n1	MEKK3 PB1 HTS 132, dFosB act-1 22 | MEKK2wt confirm inactive | MEKK2mut-MEK5 inactive | MEKK3 confirm inactive | dFosB act-2 inactive
COc1cc2c3nnc(-c4ccccc4)c-3cn(Cc3ccc(F)cc3)c2cc1OC	MEKK2 WT-MEK5 166, dFosB act-1 22 | MEKK2wt confirm inactive | MEKK2mut-MEK5 inactive | MEKK3 confirm inactive | dFosB act-2 inactive
O=C(Nc1ccccc1F)c1ccncc1	none
CCOC(=O)Nc1nc(-c2ccc(Cl)cc2Cl)cs1	none
Nc1ccc(S(=O)(=O)Nc2nccc(/C=C/c3ccccc3F)n2)cc1	MEKK3 PB1 HTS 134, dFosB act-1 26 | MEKK2wt confirm inactive | MEKK2mut-MEK5 inactive | MEKK3 confirm inactive | dFosB act-2 inactive
COc1cc(CSc2nnnn2-c2ccc(C)cc2)cc(OC)c1OC	none (no result: MEKK2 WT-MEK5, MEKK3 PB1 HTS, MEKK2mut PB1 HTS)
COc1cc(OC)c2c(-c3ccccc3)cc(=O)oc2c1C(CCN1CCCC1)c1ccc2c(c1)OCO2 (configuration not stated)	MEKK2 WT-MEK5 175, MEKK3 PB1 HTS 128, dFosB act-1 19 (no result: FID counter) | MEKK2wt confirm inactive | MEKK2mut-MEK5 inactive | MEKK3 confirm inactive | dFosB act-2 inactive
O=C(N/N=C\c1cccc(Cl)c1)c1n[nH]c2c1CCCC2	none
COc1ccc(S(=O)(=O)Nc2cc3c4c(c2)C(C)C(=O)N4CCC3)cc1OC (configuration not stated)	none (no result: MEKK2 WT-MEK5, MEKK3 PB1 HTS, FID counter, MEKK2mut PB1 HTS)
COc1cc2c3nnc(-c4ccc(F)cc4)c-3cn(Cc3cccc(C)c3)c2cc1OC	MEKK2 WT-MEK5 167, dFosB act-1 41, MEKK2mut PB1 HTS 48 | MEKK2wt confirm inactive | MEKK2mut-MEK5 inactive | MEKK3 confirm inactive | dFosB act-2 inactive
Cc1cc(C)n2nc(SCCC(=O)NCc3ccccc3)nc2n1	none
O=C(Nc1ccc(-n2ccc(C(F)(F)F)n2)cc1)Nc1cccc(Cl)c1	MEKK2 WT-MEK5 245, MEKK3 PB1 HTS 141, dFosB act-1 29, MEKK2mut PB1 HTS 74 | MEKK2wt confirm inactive | MEKK2mut-MEK5 inactive | MEKK3 confirm inactive | dFosB act-2 inactive
OC(CN1CCCCC1)Cn1c2ccccc2c2cc(Br)ccc21 (configuration not stated)	MEKK2 WT-MEK5 161, dFosB act-1 40, MEKK2mut PB1 HTS 35 | MEKK2wt confirm inactive | MEKK2mut-MEK5 inactive | MEKK3 confirm inactive | dFosB act-2 inactive
COC(=O)c1ccccc1OCCOc1ccccc1C(=O)OC	none
COc1ccc(CCC(=O)Nc2ccc(-c3noc(-c4ccc(OC)c(OC)c4)n3)cc2)cc1	MEKK3 PB1 HTS 124, dFosB act-1 29 | MEKK2wt confirm inactive | MEKK2mut-MEK5 inactive | MEKK3 confirm inactive | dFosB act-2 inactive
CCCCCc1cc(=O)oc2c(C(CCN3CCCC(C)C3)c3ccc4c(c3)OCO4)c(OC)cc(OC)c12 (configuration not stated)	MEKK2 WT-MEK5 302, MEKK3 PB1 HTS 122, dFosB act-1 32, MEKK2mut PB1 HTS 74 (no result: FID counter) | MEKK2wt confirm 270 | MEKK2mut-MEK5 109 | MEKK3 confirm inactive | dFosB act-2 inactive
COc1ccccc1NC(=O)NNC(=O)c1ccc(-c2ccccc2)cc1	none
N#Cc1c(NC(=O)COC(=O)c2nccnc2N)sc2c1CCCC2	none (no result: MEKK2 WT-MEK5, MEKK3 PB1 HTS, FID counter, MEKK2mut PB1 HTS)
O=C1CC(=C2c3ccccc3-c3ccccc32)C(=O)N1CCCCN1CCN(c2ccccc2)CC1	MEKK2 WT-MEK5 155, dFosB act-1 33 | MEKK2wt confirm inactive | MEKK2mut-MEK5 inactive | MEKK3 confirm inactive | dFosB act-2 inactive
CC(=O)c1sc(NC(=O)c2ccccc2F)nc1-c1ccccc1	none
O=C(NN=Cc1ccccc1)NN=Cc1ccccc1	none (no result: MEKK2 WT-MEK5, MEKK3 PB1 HTS, FID counter, MEKK2mut PB1 HTS)
CCOC(=O)c1c(CSC(=N)N)n(-c2ccccc2)c2cc(Br)c(OC(C)=O)cc12	MEKK2 WT-MEK5 143, dFosB act-1 30 | MEKK2wt confirm inactive | MEKK2mut-MEK5 inactive | MEKK3 confirm inactive | dFosB act-2 inconclusive
O=c1cc(O)c2ccc(O)cc2o1	none
